Experimental findings from PubChem BioAssay (NCI) are described below.

The panel holds about 83,000 compounds, 20% with a hit somewhere; the sample as a whole holds those more often.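 Treatment: one concentration, 48 hours, 96-well format. Scoring: percent growth, with anything below 10 considered active.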 Unmarked numbers belong to inactive results. The source made the active and inactive calls.

Among the test systems are NCI-H23 lung; NCI-H226 lung; NCI-H322M lung; HOP-62 NSCLC; NCI-H460 lung; HOP-92 NSCLC; NCI-H522 lung; A549/ATCC NSCLC; 786-0 renal; COLO 205 colon; DU-145 prostate; MALME-3M melanoma; MDA-MB-231 breast; RXF 393 renal; SF-268 CNS; SF-295 CNS; SF-539 CNS; UACC-257 melanoma; M14 melanoma; K-562 leukemia.
Assay in all cases: NCI-60 one-dose screen, 48 h (100 = growth as untreated, 0 = no growth, -100 = all killed)
What all share (details): 10 µM unless noted

On to `CCOc1cccc(/C=N/NC(=O)Cc2ccc(Nc3ccnc(C(F)(F)F)c3)cc2)c1O`, for which the growth is 39% in the assay with NCI-H23 lung; -1.59% (active) in the assay on NCI-H226 lung; 36.8% in the assay with NCI-H322M lung; 7.88% (active) in the assay on HOP-62 NSCLC; 0.302% (active) with NCI-H460 lung; 46.7% in the assay on HOP-92 NSCLC. Besides, the growth with NCI-H522 lung is 13.4%; in the assay on A549/ATCC NSCLC it was 47.3%; with 786-0 renal, 29%; with COLO 205 colon, 4.75% (active); in the assay with DU-145 prostate, 33.2%; in the assay with MALME-3M melanoma it was 34.3%. Besides, the growth in the assay on MDA-MB-231 breast is 26.8%; in the assay with RXF 393 renal, 51.1%; with SF-268 CNS, 18.2%; with SF-295 CNS, 47.9%; in the assay on SF-539 CNS, 17.4%; in the assay with UACC-257 melanoma, 21.9%. Besides, in the assay with M14 melanoma, the growth is 3.19% (active).
`COc1ccc(Nc2ncccc2C(=O)NCc2cn(Cc3cc(OC)cc(OC)c3)nn2)cc1`: the growth is 103% in the assay on NCI-H23 lung; 98.3% in the assay with NCI-H226 lung; 105% in the assay with NCI-H322M lung; 81.9% in the assay on HOP-62 NSCLC; 98.3% with NCI-H460 lung; 93.2% in the assay on HOP-92 NSCLC. The growth in the assay with NCI-H522 lung is 79.4%; with A549/ATCC NSCLC, 89.5%; with 786-0 renal, 95.3%; with COLO 205 colon, 114%; in the assay on DU-145 prostate, 95.2%; in the assay on K-562 leukemia, 84.3%. Further, the growth is 105% in the assay on MDA-MB-231 breast; 96.1% in the assay with RXF 393 renal; 87.2% in the assay with SF-268 CNS; 90.3% in the assay on SF-539 CNS; 98.1% in the assay on UACC-257 melanoma; 98.7% in the assay on M14 melanoma.
On to `COc1cc(Cn2c(-c3ccccc3)cc3c2-c2oncc2CC3)cc(OC)c1OC`, for which the growth in the assay on NCI-H23 lung is 48.4%; in the assay with NCI-H226 lung it was 51%; with NCI-H322M lung, -13.2% (active); in the assay on HOP-62 NSCLC it was 39%; in the assay with NCI-H460 lung it was 9.75% (active); in the assay on HOP-92 NSCLC it was 28%. Also, the growth with NCI-H522 lung was 5.31% (active); in the assay on A549/ATCC NSCLC, 23.9%; with 786-0 renal it was 32.7%; with COLO 205 colon, 14.5%; in the assay on DU-145 prostate, -21.1% (active); in the assay on K-562 leukemia it was 11.8%. The growth is 47.1% in the assay with MDA-MB-231 breast; 9.54% (active) in the assay with RXF 393 renal; 44.8% in the assay with SF-268 CNS; -3.28% (active) in the assay on SF-539 CNS; 58.8% in the assay on UACC-257 melanoma; 21.9% with M14 melanoma.
Turning to `COc1ccc2c(c1)N(CCO)C1=C(C(=O)OC1)C2c1cccc(Br)c1` (stereo not drawn), the growth with NCI-H23 lung was 29.2%; in the assay on NCI-H226 lung, -5.22% (active); in the assay with NCI-H322M lung, 29%; in the assay on HOP-62 NSCLC, 29.4%; with NCI-H460 lung, 2.07% (active); with HOP-92 NSCLC, 42.7%. In addition, the growth with NCI-H522 lung is -19.2% (active); in the assay with A549/ATCC NSCLC, 16.4%; with 786-0 renal it was 21.4%; in the assay on COLO 205 colon, -47.2% (active); with DU-145 prostate, -27.2% (active); with K-562 leukemia it was 13.6%. The growth in the assay on MDA-MB-231 breast was -10.6% (active); in the assay on RXF 393 renal, 44.4%; in the assay on SF-268 CNS, 25%; in the assay with SF-295 CNS it was -19.4% (active); in the assay with SF-539 CNS, -6.97% (active); in the assay on UACC-257 melanoma, 60%. Moreover, the growth with M14 melanoma is 8.81% (active).
`O=C(O)c1ccccc1N=Cc1ccccc1`: the growth was 98% in the assay with NCI-H23 lung; 132% in the assay with NCI-H226 lung; 120% in the assay on NCI-H322M lung; 100% with HOP-62 NSCLC; 106% with NCI-H460 lung; 90.2% in the assay with HOP-92 NSCLC. The growth is 101% in the assay with NCI-H522 lung; 102% in the assay with A549/ATCC NSCLC; 104% with 786-0 renal; 105% with COLO 205 colon; 108% in the assay with DU-145 prostate; 99.2% with K-562 leukemia. Also, the growth is 109% in the assay on MDA-MB-231 breast; 132% in the assay on RXF 393 renal; 109% in the assay with SF-268 CNS; 101% in the assay with SF-539 CNS; 113% in the assay on UACC-257 melanoma; 109% with M14 melanoma.
Regarding `COc1ccc(/C=C2\CCCC3=C2N=C2SC(C)=NN2C3c2ccc(OC)c(OC)c2)cc1OC` (stereo not drawn), the growth in the assay with NCI-H23 lung was 35.5%; in the assay with NCI-H226 lung, 31%; with NCI-H322M lung it was 27.9%; in the assay on HOP-62 NSCLC it was 23.1%; in the assay on NCI-H460 lung, 19.1%; in the assay with HOP-92 NSCLC, 37.2%. In addition, the growth was 35.8% in the assay on NCI-H522 lung; 20.1% with A549/ATCC NSCLC; 53% in the assay on 786-0 renal; 22.2% in the assay with COLO 205 colon; 16.1% in the assay on DU-145 prostate; 14.5% in the assay with K-562 leukemia. In addition, the growth in the assay on MDA-MB-231 breast is 28.6%; in the assay on RXF 393 renal it was 40.4%; in the assay with SF-268 CNS, 39%; with SF-295 CNS it was 25.3%; in the assay with SF-539 CNS it was 6.88% (active); with UACC-257 melanoma, 51.9%. The growth in the assay on M14 melanoma is 19.8%.
For `CCc1ccc2c(c1)N(CCO)C1=C(C(=O)OC1)C2c1cccc(Br)c1` (stereo not drawn), the growth is 40.9% with NCI-H23 lung; 39.5% in the assay with NCI-H226 lung; 38.9% with NCI-H322M lung; 31% with HOP-62 NSCLC; 11.2% in the assay with NCI-H460 lung; 75.6% in the assay on HOP-92 NSCLC. Further, the growth in the assay with NCI-H522 lung was -26.3% (active); in the assay with A549/ATCC NSCLC it was 29.2%; in the assay with 786-0 renal, 34.4%; in the assay on COLO 205 colon, 5.9% (active); in the assay with DU-145 prostate it was 12%; with K-562 leukemia, 14.8%. Further, the growth is 34.9% in the assay on MDA-MB-231 breast; 10.9% in the assay on RXF 393 renal; 47.2% in the assay with SF-268 CNS; -19.3% (active) in the assay on SF-295 CNS; -8.23% (active) with SF-539 CNS; 63.4% in the assay with UACC-257 melanoma. The growth in the assay on M14 melanoma was 10.8%.
Take `NC(=Nc1ccccc1)SCCCSC(N)=Nc1ccccc1`: the growth in the assay on NCI-H23 lung was 92.6%; in the assay with NCI-H226 lung it was 93.6%; in the assay with NCI-H322M lung, 81.8%; in the assay with HOP-62 NSCLC, 96.5%; with NCI-H460 lung, 100%; in the assay on HOP-92 NSCLC, 41.6%. For the same molecule, the growth with NCI-H522 lung is 69.2%; with A549/ATCC NSCLC, 89.5%; with 786-0 renal, 102%; in the assay on COLO 205 colon, 78.7%; in the assay on DU-145 prostate, 95.7%; with K-562 leukemia, 75%. The growth was 79.5% in the assay on MDA-MB-231 breast; 99.5% in the assay on RXF 393 renal; 95.6% in the assay on SF-268 CNS; 93.6% with SF-539 CNS; 108% in the assay with UACC-257 melanoma; 95.6% in the assay with M14 melanoma.
